# From PubChem BioAssay
# Inconclusive results are not listed. Calls of active or inactive are those of the source. Unless noted, no stated cut-off is given here; in the data, active means inhibition above about 80%; inactive means the rest.
# Assays:
# [1] = viability loss in pontine glioma line – cell-based, JHH-DIPG-1, MIPE4.0, CellTiter-Glo, qHTS, dose response (AID 1347062; cut-off not given, nearly all actives have AC50 up to about 27 µM;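 further: cells exposed to compound for two days before readout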); details: JHH-DIPG-1 viability, CellTiter-Glo ATP luminescence
# [2] = viability loss in pontine glioma line – cell-based, SU-DIPG-XIII, MIPE5.0, CellTiter-Glo, qHTS, dose response (AID 1347064; cut-off not given, nearly all actives have AC50 up to about 23 µM;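 further: cells exposed to compound for 48 hours before the viability read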); details: CellTiter-Glo ATP luminescence
# [3] = viability loss in pontine glioma line – cell-based, SU-DIPG-XXV, MIPE5.0, CellTiter-Glo, qHTS, dose response (AID 1347065; cut-off not given, nearly all actives have AC50 up to about 26 µM;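 further: cells exposed to compound for 48 hours before ATP readout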); details: CellTiter-Glo ATP luminescence
# [4] = growth inhibition of DIPG cells – cell-based, MIPE4.0 library, CellTiter-Glo luminescence, qHTS (AID 1347066; cut-off not given, nearly all actives have AC50 up to about 30 µM;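 further: cells exposed to compound for 48 hours before readout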); details: SU-DIPG-VI viability, CellTiter-Glo ATP luminescence
# [5] = JHH-DIPG-1 glioma cell viability, MIPE5.0 library, CellTiter-Glo luminescence, qHTS (AID 1347067; cut-off not given, nearly all actives have AC50 up to about 26 µM;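 further: cells exposed to compound for 48 hours before readout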); details: JHH-DIPG-1 glioma viability, CellTiter-Glo ATP luminescence
# [6] = growth inhibition, single agent or in combination, cell-based, chromothripsis tumors, cisplatin or BGB combos (AID 1671449); details: LFS_MB_P medulloblastoma cells;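 further: cells exposed for 96 hours; 0% = vehicle DMSO and 100% = killing by high DMSO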
# [7] = growth inhibition, single agent and combos, cell-based, chromothripsis tumors, cisplatin or BGB combos (AID 1671450); details: HDN33 neuroblastoma cells, stronger effect = higher value;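 further: cells exposed to compound for four days; 0% = vehicle DMSO and 100% = cell killing by high DMSO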
# [8] = growth inhibition, single agents and combos, ICB984, cell-based, cisplatin or BGB combos, synergistic combos for chromothripsis tumors (AID 1671451; call rule not given here;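 further: cells exposed for 96 hours before readout; 0% = vehicle DMSO and 100% = killing by high DMSO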); details: ICB984 medulloblastoma cells, drug combinations, stronger effect = higher value
# [9] = growth inhibition, single agents and combos, LFS_MB_1R, cell-based, cisplatin or BGB combos, synergistic combos for chromothripsis tumors (AID 1671452); details: LFS_MB_1R medulloblastoma cells, stronger effect = higher value;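 further: cells exposed for 96 hours before readout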
# [10] = growth inhibition, single agents and combos, HTB85, cell-based, BGB or cisplatin IC20 combos, synergistic combos for chromothripsis tumors (AID 1671453); details: HTB85 osteosarcoma cells, drug combinations, stronger effect = higher value;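 further: cells exposed for 96 hours before readout; 0% = vehicle DMSO and 100% = high DMSO killing control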
# [11] = growth inhibition, single agents and combos, CRL2098, cell-based, BGB or cisplatin IC20 combos, synergistic combos for chromothripsis tumors (AID 1671454); details: CRL2098 osteosarcoma cells, drug combinations, stronger effect = higher value;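 further: cells exposed for 96 h before readout; 0% = vehicle DMSO and 100% = killing by high DMSO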
# [12] = growth inhibition, single agents and combos, HD-MB03, cell-based, BGB or cisplatin IC20 combos, synergistic combos for chromothripsis tumors (AID 1671455; in the data active means inhibition above about 83%;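 further: 0% = vehicle DMSO and 100% = high DMSO as cytotoxic control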); details: HD-MB03 medulloblastoma cells, stronger effect = higher value
# [13] = growth inhibition, single agents and combos, UWB1.289, cell-based, BGB or cisplatin combos, synergistic combos for chromothripsis tumors (AID 1671456); details: UWB1.289 ovarian carcinoma cells, stronger effect = higher value;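 further: cells exposed to compound for four days; 0% = vehicle DMSO and 100% = killing by high DMSO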
# [14] = growth inhibition, single agents and combos, LFS_MB_2R, cell-based, cisplatin combos, synergistic combos for chromothripsis tumors (AID 1671457); details: LFS_MB_2R medulloblastoma cells, stronger effect = higher value;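 further: cells exposed to compound for four days before readout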
# [15] = growth inhibition, MDA-MB-436, cell-based, BGB or cisplatin combos, synergistic combos for chromothripsis tumors (AID 1671458; call rule not given here;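 further: cells exposed for 96 hours; 0% = vehicle DMSO and 100% = killing by high DMSO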); details: MDA-MB-436 breast carcinoma growth inhibition, drug combinations, stronger effect = higher value
# [16] = UWB1.289_BRCA1 ovarian cancer growth, cell-based, BGB or cisplatin combinations (AID 1671459); details: UWB1.289 BRCA1 ovarian carcinoma, drug combinations, stronger effect = higher value
# [17] = drug combination toxicity in non-malignant astrocytes – cell-based, BGB or cisplatin IC20 combos, cytotoxicity control for chromothriptic childhood tumor combination screen (AID 1671460); details: Human astrocytes, viability inhibition, drug combinations, at 0.5 µM, stronger effect = higher value;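 further: cells exposed to compounds for 96 hours before viability readout; 0% = vehicle and 100% = killing control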
# [18] = BT084 cell growth, single and combined drugs, ICGC_MB145, cisplatin and BGB IC40 combos (AID 1671461); details: BT084 medulloblastoma cells, drug combinations, stronger effect = higher value;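 further: cells exposed to drugs for 96 hours; 0% = vehicle DMSO and 100% = high DMSO full killing control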
# [19] = RCMB18 cell growth, single agent and combined, cisplatin and BGB IC40 combos (AID 1671462); details: RCMB18 medulloblastoma cells, stronger effect = higher value;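 further: cells exposed to compound for four days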
# [20] = CRL1545 cell growth, single agent and combined, cisplatin and BGB IC20 combos (AID 1671464); details: CRL1545 osteosarcoma cells, stronger effect = higher value;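 further: cells exposed to compound for 96 hours before readout; 0% = vehicle DMSO and 100% = high DMSO killing control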
# [21] = measured here: combination with BGB IC40, at 0.05 µM
# [22] = measured here: with BGB IC20 combination, at 0.5 µM
# [23] = measured here: with cisplatin IC20 combination, at 0.5 µM
# [24] = measured here: combination with cisplatin, at 0.5 µM
# [25] = measured here: combination with cisplatin, at 5 µM
smiles,measurement,setting,value
COc1ccc(C(=O)CC2(O)C(=O)Nc3c(Cl)ccc(Cl)c32)cc1 (stereo not drawn),AC50,[1],6.62 µM (active)
same,AC50,[2],11.8 µM (active)
same,AC50,[3],4.17 µM (active)
same,outcome,[4],inactive
same,AC50,[5],2.63 µM (active)
same,inhibition,"[6]; at 0.5 µM, stronger effect = higher value",-20.8% (inactive)
same,inhibition,"[6]; measured here: combination with BGB IC20, at 0.005 µM",-14.2%
same,inhibition,"[6]; measured here: combination with BGB IC40, at 0.005 µM",-20.5%
same,inhibition,[6]; [21],-14.8%
same,inhibition,"[6]; measured here: combination with cisplatin, at 0.5 µM, stronger effect = higher value",-51.4%
same,inhibition,"[6]; measured here: combination with cisplatin, at 5 µM, stronger effect = higher value",10.7%
same,inhibition,"[7]; BGB combo, at 5 µM",63.6%
same,inhibition,[7]; at 0.5 µM,28.4% (inactive)
same,inhibition,"[7]; cisplatin combo, at 5 µM",59.7%
same,inhibition,[7]; [22],21.3%
same,inhibition,[7]; [23],16%
same,inhibition,"[7]; single agent, at 5 µM",93.1%
same,inhibition,"[8]; BGB IC20 combo, at 0.005 µM",-4.85%
same,inhibition,"[8]; BGB IC40 combo, at 0.005 µM",-25.9%
same,inhibition,"[8]; BGB IC40 combo, at 0.05 µM",11.3%
same,inhibition,[8]; at 0.5 µM,-24.6% (inactive)
same,inhibition,"[8]; cisplatin combo, at 0.05 µM",8.85%
same,inhibition,"[8]; cisplatin combo, at 0.5 µM",-32.2%
same,inhibition,"[8]; cisplatin combo, at 5 µM",-25.3%
same,inhibition,"[8]; measured here: 5 uM single agent, at 5 µM",-28.8%
same,inhibition,[9]; at 0.5 µM,2.98% (inactive)
same,inhibition,[9]; [21],-32.3%
same,inhibition,[9]; [24],23.2%
same,inhibition,[9]; [25],27.4%
same,inhibition,[10]; at 0.5 µM,33.2% (inactive)
same,inhibition,"[10]; measured here: with BGB IC20, at 0.5 µM",33.1%
same,inhibition,"[10]; measured here: with BGB IC20, at 5 µM",64.4%
same,inhibition,"[10]; measured here: with cisplatin IC20, at 0.5 µM",11.7%
same,inhibition,"[10]; measured here: with cisplatin IC20, at 5 µM",63.8%
same,inhibition,"[10]; single agent, at 5 µM",88.4%
same,inhibition,[11]; at 0.5 µM,-4.98% (inactive)
same,inhibition,"[11]; measured here: combination with BGB at IC20, at 0.5 µM",4.02%
same,inhibition,"[11]; measured here: combination with cisplatin at IC20, at 0.5 µM",-4.5%
same,inhibition,[12]; at 0.5 µM,57.3% (inactive)
same,inhibition,"[12]; measured here: combo with BGB at IC20, at 0.5 µM",58.6%
same,inhibition,"[12]; measured here: combo with cisplatin at IC20, at 0.5 µM",55.7%
same,inhibition,[13]; at 0.5 µM,11.3% (inactive)
same,inhibition,"[13]; measured here: inhibition with BGB combination, at 0.05 µM",-8.43%
same,inhibition,"[13]; measured here: inhibition with cisplatin combination, at 0.05 µM",-6.45%
same,inhibition,[14]; at 0.5 µM,-4.47% (inactive)
same,inhibition,[14]; [24],-11.7%
same,inhibition,[14]; [25],-26.3%
same,inhibition,[15]; at 0.5 µM,2.68% (inactive)
same,inhibition,"[15]; measured here: BGB combination, at 0.5 µM",-5.4%
same,inhibition,"[15]; measured here: BGB combination, at 5 µM",40.2%
same,inhibition,"[15]; measured here: cisplatin combination, at 0.5 µM",-2.19%
same,inhibition,"[15]; measured here: cisplatin combination, at 5 µM",64.3%
same,inhibition,"[16]; BGB combination, concentration series, at 5 µM",47.8%
same,inhibition,[16]; at 0.5 µM,14.6% (inactive)
same,inhibition,"[16]; cisplatin combination, concentration series, at 5 µM",51.1%
same,inhibition,[17],9.33% (inactive)
same,inhibition,[17]; measured here: combo with BGB IC20,10.9%
same,inhibition,[17]; measured here: combo with cisplatin IC20,2.7%
same,inhibition,[18]; at 0.5 µM,-18.2% (inactive)
same,inhibition,"[18]; cisplatin combination, at 0.5 µM",1.77%
same,inhibition,"[18]; cisplatin combination, at 5 µM",10.6%
same,inhibition,"[18]; measured here: BGB IC40 combination 0.05 uM, at 0.05 µM",2.03%
same,inhibition,"[18]; single agent, at 5 µM",40.8%
same,inhibition,[19]; at 0.5 µM,-4.73% (inactive)
same,inhibition,"[19]; cisplatin combo, at 5 µM",26.4%
same,inhibition,"[19]; measured here: BGB IC40 combination, at 0.05 µM",-41.1%
same,inhibition,[19]; [24],6.7%
same,inhibition,"[19]; single agent, at 5 µM",24.9%
same,inhibition,[20]; at 0.5 µM,0.14% (inactive)
same,inhibition,[20]; [22],16.2%
same,inhibition,[20]; [23],-10.3%
same,inhibition,"[20]; single agent, at 0.05 µM",-6.9%
same,inhibition,"[20]; single agent, at 5 µM",77.7%
